± gives the standard deviation of the averaged measurements.
system: SUM149; test: percent difference in area under dose-response curve of relative cell number, RPMI vs HPLM; higher = drug relatively more effective in HPLM than RPMI (negative = less effective in HPLM); conditions: treatment time: 72 h; dose range: 10-point, 1 nM to 20 µM; media compared: RPMI vs HPLM

In order of rising “percent difference in area under dose-response curve” value:
1. COc1cccc2c1C(=O)c1c(O)c3c(c(O)c1C2=O)C[C@@](O)(C(=O)CO)C[C@@H]3O[C@H]1C[C@H](N)[C@H](O)[C@H](C)O1 [Doxorubicin]  -24.4%
2. COc1cc([C@@H]2c3cc4c(cc3[C@@H](O[C@@H]3O[C@@H]5CO[C@@H](C)O[C@H]5[C@H](O)[C@H]3O)[C@H]3COC(=O)[C@H]23)OCO4)cc(OC)c1O [Etoposide]  -22.4%
3. CN(NC(=O)CC(=O)NN(C)C(=S)c1ccccc1)C(=S)c1ccccc1 [Elesclomol]  -21.3 ± 1.7%
4. CCN(CCCOc1ccc2c(Nc3cc(CC(=O)Nc4cccc(F)c4)[nH]n3)ncnc2c1)CCOP(=O)(O)O [Barasertib]  -20.6%
5. Nc1nc(Cl)nc2c1ncn2[C@H]1C[C@H](O)[C@@H](CO)O1 [Cladribine]  -12.6 ± 2.1%
6. CC(C)(C)c1ccc(S(=O)(=O)NCc2ccc(C(=O)Nc3cccnc3)cc2)cc1  -12.4%
7. CCNC(=O)c1noc(-c2cc(Cl)c(O)cc2O)c1-c1ccc(OC)cc1  -12.2%
8. CCC(C)n1ncn(-c2ccc(N3CCN(c4ccc(OCC5COC(Cn6cncn6)(c6ccc(Cl)cc6Cl)O5)cc4)CC3)cc2)c1=O (stereo unspecified) [Itraconazole]  -12%
9. CCc1c2c(nc3ccc(OC(=O)N4CCC(N5CCCCC5)CC4)cc13)-c1cc3c(c(=O)n1C2)COC(=O)[C@]3(O)CC [Irinotecan_HCl_Trihydrate]  -10.1%
10. O=C(Nc1cccc(C(F)(F)F)c1)Nc1cc(S(=O)(=O)NC2CC2)ccc1-c1ccsc1  -8.01%
11. COc1cccc2c(NCc3ccccc3)nc(-n3c(N)nc4ccccc43)nc12  -7.47%
12. Nc1ccc(-c2ccc3ncc4ccc(=O)n(-c5cccc(C(F)(F)F)c5)c4c3c2)cn1 [Torin_2]  -2.02%
13. Oc1ccc(/C=C/c2cc(O)cc(O)c2)cc1 [Resveratrol]  -1.11%
14. O=C(O)Cc1cccc(OCCCN(Cc2cccc(C(F)(F)F)c2Cl)CC(c2ccccc2)c2ccccc2)c1  1.28%
15. C=CC(=O)Nc1cccc(Oc2nc(Nc3ccc(N4CCN(C)CC4)cc3OC)ncc2Cl)c1  3.23%
16. COC(=O)c1ccc2c(c1)NC(=O)/C2=C(\Nc1ccc(N(C)C(=O)CN2CCN(C)CC2)cc1)c1ccccc1  3.26%
17. O=c1cc(-c2cccc3c2Sc2ccccc2S3)oc(N2CCOCC2)c1  4.24%
18. CCOc1cc2ncc(C#N)c(Nc3ccc(F)c(Cl)c3)c2cc1NC(=O)/C=C/CN(C)C [Pelitinib]  4.27%
19. NC(=O)Nc1sc(-c2ccc(F)cc2)cc1C(N)=O  6.37%
20. CCCS(=O)(=O)Nc1ccc(F)c(C(=O)c2c[nH]c3ncc(-c4ccc(Cl)cc4)cc23)c1F [Vemurafenib]  6.44%
21. CO[C@H]1C[C@@H]2CC[C@@H](C)[C@@](O)(O2)C(=O)C(=O)N2CCCC[C@H]2C(=O)O[C@H]([C@H](C)C[C@@H]2CC[C@@H](O)[C@H](OC)C2)CC(=O)[C@H](C)/C=C(\C)[C@@H](O)[C@@H](OC)C(=O)[C@H](C)C[C@H](C)/C=C/C=C/C=C/1C [Rapamycin]  12.8%
